Over roughly 24,000 sequences, “enrichment r” has its median near 0.99; the highest 2% begin near 3.7. The entries come from a sample that favours the highest values as a whole.
B1: chrX:140365796:140365797:-_ENSMUSG00000031285_ENSMUST00000033642|mus_mus|mus_mus_mus_hu_False|48_108 (ssRNA)
RNA: GGGAGUUCUACAGUCCGACGAUCCUUCUCAUUACUUAGUGCCUGCAAGGUUCUGGUUCGGUAGAAGCUACAGUGGGCGCUGUGAGUGGGACUUGGAAACCCAUUCAUCCGGGAGCCUCGCAUGUUCCUGGAUGUCUUAUCUCUCAACAGAGGAUUGAGCAUCA
B2: chr11:100882373:100882374:+_ENSMUSG00000019302_ENSMUST00000044721|mus_mus|mus_mus_mus_hu_True|28_28 (ssRNA)
RNA: GGGAGUUCUACAGUCCGACGAUCUUCCUGGUUUGUGUUGAUUUCCUUCAGUUCAUUUUCAAUCUUCUCAAAAUUGGCCUCUAAGUCAAUCAUGUCCCGGGGGAAGGGCACCUCUGGGUUUUCACCGGUGUCCAUAAUCGGAAUCAACAGAGGAUUGAGCAUCA
B3: chr1:88750987:88750988:+_ENSMUSG00000053333_ENSMUST00000065694|mus_mus|motif|central (ssRNA)
RNA: GGGAGUUCUACAGUCCGACGAUCUGAUAAGCCUCUUGUGUCCUGUGGUAUGGGGGUGUUCUCAUCUUUCAUAACUGGAGUACGGGAAUCUUCUUUUCCUCUGUCAGGAGUAGAGAUUGACAAUUUCUUAACACCAUCAACCAGCAACAGAGGAUUGAGCAUCA
B4: chr1:225611761:225611762:-_ENSG00000143815_ENST00000272163|hu_mus|hu_hu_hu_mus_True|8_108 (ssRNA)
RNA: GGGAGUUCUACAGUCCGACGAUCCCAGGCCAUCGACCUCUGACCACUUCACCCUCAACAAACUUCCUACUUGGCAUUUUCUAAAAUUAGUCUGGCCGCGCUCCGGCGGGAACUCCAGCCACUCCAGGGAGAAUAGUAGCAGCCCAACAGAGGAUUGAGCAUCA
B5: chr1:180971808:180971809:-_ENSG00000135823_ENST00000258301|hu_mus|FALSE|FALSE (ssRNA)
RNA: GGGAGUUCUACAGUCCGACGAUCUUUUCUUAUGCUCAAUUCAGUUGCAUCCAAGUUGAAUUUUCUAGGAUUUGCUUCAACUAUGCUGAUGGUUUCAUCGAGGUCCUCCAGAUCCCACUCUAUGCUGCGGAGAUUGUUCCUCAGCAACAGAGGAUUGAGCAUCA
B6: 5721493_5721695_819_3pUTR_ENSMUSG00000024937_ENSMUST00000075606|mouse|control|control (ssRNA)
RNA: GGGAGUUCUACAGUCCGACGAUCCUCCUCAUCACUCUCAGCAAAGUCAUCCAGGUUUCCCACGUCACUAGGCUUCACACUCAUGAGGCUGGCCAGACUCUGCAUGUCAUCAUCCGUGGCACGGCCUUCUCGCAGCAGCACCCCCAACAGAGGAUUGAGCAUCA
B7: chr8:81717444:81717445:+_ENSMUSG00000071064_ENSMUST00000098614|mus_mus|FALSE|FALSE (ssRNA)
RNA: GGGAGUUCUACAGUCCGACGAUCUAAUGUACACAAACCUUGACAGUAUGAGCGUCUGAACAUAAUAUGAGGAGUUAAAAAAAAAGAAAGAAAGAAAGAAAGAAAGAAAGAGAGAGAGAAAGAAAAGAAAGGACAGGAGAGAGACAACAGAGGAUUGAGCAUCA
B8: chr13:55803104:55803105:+_ENSMUSG00000045767_ENSMUST00000057844|mus_hu|FALSE|FALSE (ssRNA)
RNA: GGGAGUUCUACAGUCCGACGAUCGCACAGCACCAGUAAGUAGAUGUGCUGGAGGGUAGAGGAAGAGGAAUGAAUGUACGAAAGGCAGGGGAGAAAGGGAAGGGUAUGUAUAACAAAAUAAGGAAGGAAAAUAAACUGAAAGGGCAACAGAGGAUUGAGCAUCA
B9: chr19:8913615:8913616:-_ENSMUSG00000071658_ENSMUST00000096259|mus_hu|mus_mus_mus_hu_False|1_38 (ssRNA)
RNA: GGGAGUUCUACAGUCCGACGAUCAGGGUACCAAAACCUUCUGCCUGAAAUGGGUGCCCCACCCAGUAGGGAGUUGCAGCUGAAAGUAUCUGAUGCACUGACAGUUACUAUACGAAAGGAGGCCCCUGGGGAGGGCCCGAGAUCCAACAGAGGAUUGAGCAUCA
B10: chr10:112657927:112657928:+_ENSG00000150593_ENST00000280154|hu_mus|FALSE|FALSE (ssRNA)
RNA: GGGAGUUCUACAGUCCGACGAUCAAAAAAAAAAAAAAAAAAAAAAACAAUAACAAAAACAAAAGGAAAAGAAAACCUGUACUGACAACUCUUACAGUUGAGAUCUGUUCUUGGUAACACCUAAGACUGUAAGAGUUGCUGUGCCAACAGAGGAUUGAGCAUCA
B11: chr1:178664722:178664723:-_ENSMUSG00000057335_ENSMUST00000057037|mus_mus|motif|central (ssRNA)
RNA: GGGAGUUCUACAGUCCGACGAUCAGUCGUUGUUGCUGUCUUGCAGGGUCCUUACAAAUGUGUAAGACUGACAAAGGGUUACGGUGGACCUACAGGGAAACACAGAAGCAAUUCAAUGACUGGGAGUGCAACUAUCAACUACUCCAACAGAGGAUUGAGCAUCA
B12: chr4:148551591:148551592:-_ENSMUSG00000063077_ENSMUST00000060537|mus_hu|mus_mus_mus_hu_False|28_68 (ssRNA)
RNA: GGGAGUUCUACAGUCCGACGAUCACCUGACAAAAUUAAAUAUCCCUGUAAAUUAGACAAUAAGCAGCAGGUAACAAAGUCUUUGCUUUGGAAUAUGUGCCAGGAAAAAUCAUGUUUUUUUUAGAUCUCAAGAGACAGUUCACACAACAGAGGAUUGAGCAUCA
B13: chr2:47387792:47387793:-_ENSG00000143933_ENST00000272298|hu_hu|motif|central (ssRNA)
RNA: GGGAGUUCUACAGUCCGACGAUCUUAGGACAAUGACAGUAAGAUAAGGGAAGAAAACAUGGAGGAAUGAAGUCCGGAUUACGGUACAUGCAUAUUUUUUUGACAGUAGGGAGAAACCUUUUACAGAUAAGUUACAAACAAAGACAACAGAGGAUUGAGCAUCA
B14: chr19:8913615:8913616:-_ENSMUSG00000071658_ENSMUST00000096259|mus_hu|mus_mus_mus_hu_False|98_108 (ssRNA)
RNA: GGGAGUUCUACAGUCCGACGAUCAGGGGGGCACCAAACCCUGCCUCAAAUGGGUGCCCCACCCAGUAGGGAGUUGCAGCUGAAAGUAUCUGAUGCAGAAGCAGUGACUAUACGAAAGGAGGCCCCUGGGGAGGGCCAGGCCAGCAACAGAGGAUUGAGCAUCA
B15: chr1:58468927:58468928:-_ENSMUSG00000026034_ENSMUST00000148330|mus_mus|mus_mus_mus_hu_False|18_48 (ssRNA)
RNA: GGGAGUUCUACAGUCCGACGAUCAAUUACUGAAAAAGAUGUUCAUUACCUUAGCUAUGUACUUAAUGAACCAAAUUACCCAAACAACAUAAAAUGUGCAAUAUAAAAAUGUUAAGAAAAUAACUUACUGUACAAAAUAACUUACAACAGAGGAUUGAGCAUCA
B16: chr2:49626764:49626765:+_ENSMUSG00000026764_ENSMUST00000028102|mus_hu|FALSE|FALSE (ssRNA)
RNA: GGGAGUUCUACAGUCCGACGAUCGCACACAUCUGUACACACAGAAACUCUACACAGCUCAAAAGACCUGAAACUGGUGUACUGCAGAUGGCUGGAGUAAGCAAGUAUAAAAAAAAAAUGGAAACUGUAGGGGGGGAAAAAUAACAACAGAGGAUUGAGCAUCA
B17: chr17:57746147:57746148:+_ENSG00000141367_ENST00000269122|hu_hu|FALSE|FALSE (ssRNA)
RNA: GGGAGUUCUACAGUCCGACGAUCUUGCCCAGUCUUGCAAGCUGCCUGAAUAUAUUUAAAGUGCACAUCUGGGUCCUGGCUAAAGUUAACAAUGGAUCCCAGAAAAUAAAAGAGACCUUCAAAACUCUUGAAAGAUUCAAAAAGCAACAGAGGAUUGAGCAUCA
B18: chr10:33214929:33214930:-_ENSG00000150093_ENST00000302278|hu_hu|hu_hu_hu_mus_True|18_78 (ssRNA)
RNA: GGGAGUUCUACAGUCCGACGAUCAACAAGUUCAUUGAAAAACUCUCCUCUGUCAGUAAGACUGAGCACAUUUUUGUAGCUAAAUGGGCUGGUGCAGUUUUGUUCACUUGUACAAGGGUUCCUGAGCUUUGCUGGGGUUGUGCUCAACAGAGGAUUGAGCAUCA

biological target: T1, UNK ZnF1-3 (human, UniProt Q9C0B0 31-174); experiment: nsRBNS (natural sequence RNA bind-n-seq); RBNS binding buffer (assumed for nsRBNS): 25 mM Tris pH 7.5, 150 mM KCl, 3 mM MgCl2, 0.01% Triton X-100, 500 ug/ml BSA, 20 U/ml SUPERase-In, 4 C; UNK is unkempt and MSI1 is Musashi-1; names of the RNAs are library labels; protein concentration not given here; high values mean tight binding
T1 sequence: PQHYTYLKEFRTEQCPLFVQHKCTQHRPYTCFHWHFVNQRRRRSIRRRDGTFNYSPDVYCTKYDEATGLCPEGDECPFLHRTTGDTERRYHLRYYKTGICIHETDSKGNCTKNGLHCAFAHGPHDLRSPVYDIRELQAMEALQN

Row | Binder | binding signal
1 | B1 | 0.604 enrichment R
2 | B2 | 0.609 enrichment R
3 | B3 | 0.776 enrichment R
4 | B4 | 1.34 enrichment R
5 | B5 | 0.284 enrichment R
6 | B6 | 0.928 enrichment R
7 | B7 | 4.04 enrichment R
8 | B8 | 5.32 enrichment R
9 | B9 | 1.39 enrichment R
10 | B10 | 8.87 enrichment R
11 | B11 | 1.23 enrichment R
12 | B12 | 1.18 enrichment R
13 | B13 | 1.89 enrichment R
14 | B14 | 1.63 enrichment R
15 | B15 | 0.974 enrichment R
16 | B16 | 9.96 enrichment R
17 | B17 | 2.24 enrichment R
18 | B18 | 1.36 enrichment R

Reference: publication PMC12136788
